Cardio protect = cardioprotection against H2O2-induced cell death, primary screen, uHTS, H9c2 cells, ATPLite luminescence. 0.63% of 360,000 active. H9c2 cardiomyocytes, H2O2 injury protection, 2 h. AID 588492, 2011. protection from H2O2 cell death, % at 20 µM;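 active means compounds giving at least 50% protection of heart cells from peroxide-induced death in the single-dose screen, raw or plate-pattern-corrected value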;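 further: 0% = DMSO wells with peroxide and 100% = DMSO wells without peroxide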
PHOSPHO1 inh = PubChem AID 1565. 1.1% of 290,000 active. recombinant PHOSPHO1, absorbance phosphatase assay. Phosphoethanolamine/phosphocholine phosphatase (Homo sapiens), Q8TCT1. inhibition, % at 13.3 µM; in the data active means inhibition above about 60%
Target sequence (Q8TCT1 whole entry, looked up): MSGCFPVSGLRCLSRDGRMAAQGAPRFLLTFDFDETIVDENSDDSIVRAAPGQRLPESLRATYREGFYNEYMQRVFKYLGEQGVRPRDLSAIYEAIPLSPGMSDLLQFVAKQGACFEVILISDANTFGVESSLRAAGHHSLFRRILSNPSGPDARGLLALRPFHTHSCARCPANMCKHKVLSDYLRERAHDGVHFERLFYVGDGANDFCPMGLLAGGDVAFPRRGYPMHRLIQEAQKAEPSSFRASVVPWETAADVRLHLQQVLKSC
PfM18AAP inh = PfM18AAP inhibitors, malaria aminopeptidase, primary screen, biochemical, QFRET, recombinant enzyme; H-Glu-NHMec fluorogenic cleavage; inhibition, % at 7.35 µM; 1.2% of 290,000 active; AID 1822, 2009;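 active means inhibition above the campaign mean inhibition over all tested compounds plus 3 SD, cut at about 28% in these data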;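 further: 0% = plate median of test compound wells and 100% = 2 mM ZnCl2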
PfG6PD inh = PfG6PD enzyme inhibitors, primary screen, biochemical, fluorescence intensity, uHTS. glucose-6-phosphate dehydrogenase-6-phosphogluconolactonase (Plasmodium falciparum 3D7). 0.78% of 350,000 active. inhibition, % at 20 µM. PfGluPho enzyme, NADPH resazurin-diaphorase fluorescence;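 active means inhibition reaching at least a set limit at 20 µM in the primary screen, cut at about 59% in these data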;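 further: 0% = DMSO wells with substrate and 100% = DMSO wells lacking glucose-6-phosphate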
ALR inh = inhibitors of human ALR sulfhydryl oxidase, primary screen, biochemical, H2O2 detection, HRP-luminol luminescence, single point; inhibition, % (test concentration not listed); 3.8% of 290,000 active; AID 485317, 2010; purified ALR, DTT oxidation;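 active means mean replicate inhibition above about 79%, with every replicate also reaching it, limit read from the data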
Target sequence (P55789 whole entry, looked up): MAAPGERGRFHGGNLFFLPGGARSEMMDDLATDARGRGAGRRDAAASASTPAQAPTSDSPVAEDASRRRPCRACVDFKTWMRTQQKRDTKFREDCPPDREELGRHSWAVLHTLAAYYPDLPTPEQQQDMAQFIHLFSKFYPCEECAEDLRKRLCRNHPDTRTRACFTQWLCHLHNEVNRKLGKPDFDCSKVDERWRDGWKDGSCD
* hit, by the source's call; . = no result given. Hits are enriched below; roughly 5.6% of the tested compounds scored in any of these assays.

SMILES	Cardio protect	PHOSPHO1 inh	PfM18AAP inh	PfG6PD inh	ALR inh
Cc1occc1C(=O)N(Cc1nc(-c2ccccc2)no1)C(C)C	-2	-8	0	-21	-42
CCOC(=O)C1=C(COC(=O)COc2ccc(C(=O)CC)cc2)NC(=O)NC1C (configuration not stated)	-13	.	.	0	-2
CCCN1C(=S)c2ccccc2C1c1ccccc1 (configuration not stated)	-4	-11	2	-8	-8
CN(C)c1ccc(CN(CC2CCCO2)C(=O)c2cccs2)cc1 (configuration not stated)	2	29	9	4	92*
COc1cccc(N2CCN(Cc3nc(N)nc(Nc4ccccc4)n3)CC2)c1	21	10	9	8	97*
Cc1nc(SCC(=O)O)c2oc3ccccc3c2n1	1	-2	-8	-9	-12
O=C(NC(=S)Nn1cnc2c(cnn2-c2ccccc2)c1=O)c1ccccc1	1	-6	-3	-23	53
CC1=C(C(=O)OC2CCCCC2)C(c2ccccc2)NC(=O)N1 (configuration not stated)	-5	44	3	0	97*
Cc1c([N+](=O)[O-])c(C(=O)Sc2ccc(Br)cc2)nn1C	4	34	3	20	99*
OCCN1CCN(C(=S)c2ccc(Br)cc2)CC1	5	-23	30*	43	-3
COc1cc2nc(NCC3CCCO3)n3nc(-c4cccnc4)nc3c2cc1OC (configuration not stated)	91*	-9	-2	18	-1
Cc1ccc(CN2CCSc3ccc(C(=O)NCCCN4CCOCC4)cc32)cc1	10	54	3	-1	98*
Nc1nc(/C=C/c2cccnc2)nc(-c2ccccc2O)n1	37	5	0	0	94*
COc1cccc(C2C(C(=O)c3cc4ccccc4o3)=C(O)C(=O)N2c2cc(C)on2)c1 (configuration not stated)	-1	32	15	-9	98*
COc1cc(C2C(C#N)=C(N)Oc3cc(N(C)C)ccc32)cc2c1OCO2 (configuration not stated)	3	11	30*	7	7
CC(C)CCc1c(O)nc(SCC(=O)N2CCCCCC2)[nH]c1=O	-1	7	4	.	87*
COc1ccc(N2CCN(S(=O)(=O)CCNC(=O)COc3ccccc3OC)CC2)cc1	-5	-22	5	4	93*
O=C(c1ccco1)n1nc(-c2ccccc2)nc1NCc1ccco1	0	-21	5	-3	78*
O=S1(=O)C=C[C@H](COCc2ccccc2)N1	3	.	.	.	.
Cc1ccccc1N1CC(C(=O)N2CCCCCC2)CC1=O (configuration not stated)	-2	.	.	-13	-11
CCc1ccc2oc(-c3ccc(NC(C)=O)cc3)nc2c1	-5	.	2	1	96*
C[C@@H]1CN([C@H](C)CO)C(=O)c2cc(Br)cnc2O[C@H]1CN(C)C(=O)CC1CC1	-4	.	.	14	.
CCOc1ccc(NC(=O)c2cn(-c3ccc(OCC)cc3)c(=O)c3cc(OC)c(OC)cc23)cc1	8	8	-6	9	0
Cc1cccc(NC(=O)c2c(C)nc3ccccn23)c1	0	3	2	5	-6
CC(C)c1ccccc1NC(=S)NCCCn1ccnc1	12	-1	1	4	87*
SMILES	Cardio protect	PHOSPHO1 inh	PfM18AAP inh	PfG6PD inh	ALR inh
CCOC(=O)c1sc(=S)n(-c2ccc(OC)cc2)c1C	-2	32	-2	7	-2
Cc1cccc(C)c1NC(=O)C(=O)NCCCN1CCOCC1	4	-3	-3	7	-2
CC(C)COC(=O)N(C)C[C@@H]1OCc2cnnn2CCCC(=O)N([C@H](C)CO)C[C@@H]1C	7	.	.	6	.
COc1ccc(-c2oc3cc(OC)c(O)c(OC)c3c(=O)c2OC)cc1O	5	44	12	1	100*
CCOC(=O)C1=C(C)NC2=C(C(=O)c3ccccc32)C1c1ccc([N+](=O)[O-])o1 (configuration not stated)	61*	-107	4	29	.
CCOC(=O)c1cnc2c(C)cccc2c1NCCc1ccc(OC)c(OC)c1	-9	12	-5	14	8
CCOC(=O)c1c(N)sc2c1CCCC2	3	49	10	6	68
CCN1CCN(c2ccccc2NC(=O)c2ccc(-n3cccn3)cc2)CC1	10	.	.	-3	.
CC(=O)CCSc1nnc(-c2cccc(S(=O)(=O)N3CCOCC3)c2)o1	-6	.	.	-9	-1
CN(C)c1ccc(NC(=O)Nc2cccc(Cl)c2)cc1	-15	93*	-41	20	23
CCOc1cc(/C=C(/C#N)C(=O)Nc2ccc(O)cc2)cc(Br)c1O	0	22	-4	9	99*
Cc1ccc(S(=O)(=O)N2CCN(C(=O)c3cc(=O)[nH]c4ccccc34)CC2)c(C)c1	72*	45	-7	-1	.
COc1ccc(-n2c(O)c(C=Nc3ccccc3)c3ccccc3c2=O)cc1	5	-23	6	-18	-6
O=C(c1ccccc1)N1CCN(CC2CC=CCC2)CC1 (configuration not stated)	-1	-14	32*	-16	-1
Cn1c(SCC(=O)N2CC(=O)Nc3ccccc32)nnc1C(F)(F)F	-2	.	.	-12	.
COc1ccc(CCNc2nc(-c3cccnc3)nc3ccccc23)cc1OC	51*	24	-13	2	.
CCN(Cc1ccc(OC)c(F)c1)C(=O)C1CCCO1 (configuration not stated)	-4	23	-4	8	-3
OCCCNC(=S)Nc1ccc(Oc2ccccc2)cc1	1	8	-3	21	.
Cn1ccnc1SCc1cn2cc(Br)ccc2n1	-24	56	-5	-4	99*
O=C(Cn1ccnc1)c1ccc(O)c(O)c1	12	.	.	-31	90*
Nc1cc2[nH]c(=O)c3ccccc3c2cc1Br	62*	.	.	-6	.
O=C(NC(=S)NNC(=O)c1ccccc1O)c1ccccc1	3	-46	30*	-31	8
COc1ccc(C(=O)N/N=C/c2cc(Br)ccc2O)cc1OC	60*	20	1	15	0
CC1CCC(NC(=O)c2cccc(S(=O)(=O)N3CCN(c4ccc(F)cc4)CC3)c2)CC1 (configuration not stated)	-15	.	.	0	0
Cc1c(Cl)c(C(=O)NNC(=S)Nc2ccc(F)cc2)nn1C	-3	-68	19	2	81*

Assay outcomes deposited in PubChem by several laboratories.
